Screening data deposited in PubChem by National Center for Advancing Translational Sciences (NCATS).
Only some compounds are listed: those with a hit (about 19% of all), similar ones and a draw of the others.
IL-1B inflam inh = inhibitors of inflammasome signaling (IL-1 beta secretion) | AID 743279 | 360,000 tested, 4.7% active | THP-1 LPS/ATP IL-1B secretion, AlphaLISA, 16 h; active compounds read low | activity change, % at 57.5 µM; in the data active = activity change below about -50%; inconclusive = mostly about -30% to -49%
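THP-1 cells pretreated 1 hr with compounds (up to 57.5 uM final), then stimulated with LPS (250 ng/mL final) plus ATP (1.25 mM final); secreted IL-1B measured by AlphaLISA after 16 hr, decreased signal indicating inhibition.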
DT40 TDP1 CPT = growth inhibition of DT40 Tdp1-/-;hTDP1 cells with camptothecin (screen for TDP1 inhibitors) | 420,000 tested, 12% active | chicken DT40 Tdp1-/-;hTDP1 cells + 20 nM CPT, ATP luminescence, 48 h | Potency, µM (doses to about 46.2 µM), for inactives: top-dose activity change, negative = growth inhibition, most hits filed as inhibitors | AID 686979; note: potency is the fitted concentration of half-maximal effect; nearly all actives have a fitted effect of over 55% in size
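Cell growth measured by CellTiter-Glo luminescence after a minimum 48 h, 37 C compound exposure with 20 nM CPT in Tdp1-knockout DT40 cells stably expressing hTDP1, seeded 400/well; qHTS titration format.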
HT1080NT lethal = kills 2HG-producing HT-1080-NT fibrosarcoma cells | HT-1080-NT fibrosarcoma viability, CellTiter-Glo ATP luminescence, 48 h | Potency, µM (titrated, usually from 46.1 µM), inactives show at the top dose activity, negative = less viability, most hits filed as cytotoxic | 360,000 tested, 1.6% active;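 note: NT is the 2HG producing partner of a matched IDH1 knockdown line; potency is the fitted concentration of half-maximal effect; 0% = DMSO-treated cells and -100% = media-only wells without cells; nearly all actives have a fitted effect of over 55% in size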
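HT-1080-NT; 750 cells/well; 5% FBS RPMI; 48 h compound, 37 degrees C; CellTiter-Glo luminescence; curve fitting and curve-class assignment.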
TDP1 cell noCPT = qHTS for Inhibitors of human tyrosyl-DNA phosphodiesterase 1 (TDP1): qHTS in cells in absence of CPT | DT40 Tdp1-/- hTDP1 cells, no CPT, ATP luminescence, 48 h | Potency, µM (highest dose often 46.2 µM), without a hit: top-dose activity change, negative = growth inhibition, actives largely listed as inhibitors | 420,000 tested, 15% active | AID 686978, 2013; note: potency is the fitted concentration of half-maximal effect; nearly all actives have a fitted effect of over 55% in size
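Luminescent ATP content (CellTiter-Glo) served as the growth readout. Knockout chicken DT40 cells expressing human TDP1 were exposed to compounds without camptothecin for a minimum 48 hr at 37 °C.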
HT1080 IDH1KD tx = kills HT-1080 cells with IDH1 knockdown | HT-1080 IDH1 knockdown viability, ATP luminescence, 48 h | Potency, µM (titrated, usually from 46.1 µM), for the others: at the top dose activity, negative = toxicity, actives largely listed as cytotoxic | 360,000 tested, 2% active;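 note: potency is the fitted concentration of half-maximal effect; 0% = DMSO wells and -100% = cell-free medium wells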
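Assay cells: HT-1080 with IDH1 knockdown, 750 per well, RPMI/5% FBS. Exposure: 48 h at 37 °C following 2 h pre-incubation. Read: CellTiter-Glo luminescence; fitted concentration-response, curve class assigned.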
Active calls of the source: *; u = inconclusive; x = no result shown; [ ] = another dose, or the depositor's remark. Unless noted, calls come from the whole dose curve; as a rule, active = well fitted curve in the direction sought with a large enough effect; inconclusive = small, poorly fitted or top-dose-only effect, or another doubt; inactive = no such curve, though single readings can be large; an effect the other way counts as inactive or inconclusive. Unless noted, % is set by controls: 0 for no effect and ±100 for the full control effect.

SMILES	IL-1B inflam inh	DT40 TDP1 CPT	HT1080NT lethal	TDP1 cell noCPT	HT1080 IDH1KD tx
COCOCCn1cc(CN2CCS(=O)(=O)N(Cc3ccc(-c4ccncc4)cc3)C(C)C2=O)nn1 (stereo not given)	4.5	-18.3%	17.8%	-16.0%	13.3%
O=C(Nc1cccc2nsnc12)c1cc2c(cc1Cl)Sc1nccn1S2(=O)=O	6.0	23.1µM*	8.9%	u	-0.3%
Cc1cc(=O)n(C)c(=O)n1CCCCCCOc1cccc([N+](=O)[O-])c1	-1.4	25.9µM*	12.5%	16.4µM*	1.5%
CCOC(=O)C1C(=O)C=C(Nc2ccccc2F)CC1c1ccccc1 (stereo not given)	3.2	-10.7%	19.0%	u	-2.0%
CN(C)S(=O)(=O)c1cccc(NC(=O)c2ccccc2OCc2ccc(F)cc2)c1	40.8	14.6µM*	-8.6%	u	-11.6%
Cc1ccc(S(=O)(=O)N2CCCC2CNC(=O)C(=O)Nc2ccc(F)cc2)cc1 (stereo not given)	-8.0	20.6µM*	-8.9%	16.4µM*	u
O=C(O)c1ccccc1OC(C(=O)Nc1cc(Cl)cc(Cl)c1)c1ccccc1 (stereo not given)	22.6	29.1µM*	u	25.9µM*	-0.1%
N#Cc1cccnc1N1CCN(C(c2ccnc3ccccc23)c2nnnn2-c2ccc3c(c2)OCCO3)CC1 (stereo not given)	-12.1	u	-14.8%	u	-19.5%
O=c1c2cc(NC(=S)NCCN3CCCCCC3)ccc2nc2n1CCCCC2	-2.3	0.7%	-3.1%	2.0%	-3.2%
Cn1c(C(=O)N2CCN(c3ccc([N+](=O)[O-])cc3)CC2)cc2c(=O)[nH]c3ccccc3c21	-53.7*	u	-18.7%	11.6µM*	-9.0%
COc1cccc(NC(=O)c2ccc3c(O)c(S(=O)(=O)c4ccccc4)c(=O)[nH]c3c2)c1	1.4	23.1µM*	3.7%	u	5.7%
Cc1ccc(-n2c(C)cc(C(=O)COc3c(CO)cc(F)cc3CO)c2C)cc1C	u	9.2µM*	0.2%	3.66µM*	-3.8%
Cc1c(C(=O)N2CCCC(C)(C(=O)NS(=O)(=O)C3CC3)C2)oc2ccccc12 (stereo not given)	24.5	u	20.2%	4.11µM*	18.7%
COc1ccc(C(=O)c2cc([N+](=O)[O-])ccc2N2CCOCC2)cc1	1.7	0.0259µM*	u	0.0326µM*	0.146µM*
O=C1CCN(Cc2ccccc2)S(=O)(=O)c2ccccc21	2.5	29.1µM*	11.3%	u	-0.3%
CN(C)c1ccc(/C=C(\Cl)c2nc3ccccc3s2)cc1	-7.4	16.4µM*	-16.7%	20.6µM*	-28.8%
COC(=O)[C@@]1(Cc2ccc(OC)cc2)[C@H]2c3cc(C(=O)N4CCCC4)n(CCO)c3C[C@H]2CN1C(=O)c1ccccc1	-16.8	0.2%	-0.1%	-5.3%	9.6%
O=C(CSc1nc2ncc(Cl)cc2[nH]1)N1CCC(Cc2ccccc2)CC1	-0.2	-29.6%	-8.8%	-8.4%	-1.7%
CCOC(=O)C1(Cc2cccc(OC)c2)CCN(C/C=C/c2ccccc2)CC1	-91.6*	16.4µM*	-13.3%	18.4µM*	-28.1%
CC(C)[C@H](NC(=O)c1ccccc1)C(=O)Nc1cccc(S(=O)(=O)N2CCOCC2)c1	-1.1	-21.2%	-7.6%	-11.4%	-1.4%
COc1cc2c(cc1OC)C1=NC(=O)CN1C(SCc1ccccc1)=N2	-9.1	18.4µM*	-2.4%	9.2µM*	-3.4%
CCOC(=O)CCCn1nc(C)n2c(cc3sccc32)c1=O	-1.2	-13.2%	-3.2%	u	-2.8%
Cc1ccc(CC(=O)Nc2nc3c(s2)CCCC3)cc1	3.8	u	u	u	u
C#CCOCCOCCOCCNc1nc(N2CCN(C(=O)[C@H]([C@@H](C)CC)n3cc([C@@H](N)CO)nn3)CC2)nc(N2CCN(C(=O)[C@H](CCCCN)n3cc([C@@H](N)CC(C)C)nn3)CC2)n1	-0.1	-24.2%	13.2%	11.1%	13.2%
CC(=O)c1ccc(N(C(=O)CNC(=O)c2ccco2)C(C(=O)NC2CCCC2)c2ccncc2)cc1 (stereo not given)	-9.8	3.7%	1.5%	9.9%	10.5%
SMILES	IL-1B inflam inh	DT40 TDP1 CPT	HT1080NT lethal	TDP1 cell noCPT	HT1080 IDH1KD tx
COc1ccc(NC(=O)CC2Sc3ncnn3C2=O)cc1 (stereo not given)	14.9	5.17µM*	-2.4%	11.6µM*	-4.6%
O=C(O)c1ccc(NC2=C(Cl)C(=O)c3ccccc3C2=O)cc1	10.3	14.6µM*	-10.1%	13µM*	-16.1%
CC(C)CC(c1nnnn1Cc1ccc2c(c1)OCO2)N1CCC(C(N)=O)CC1 (stereo not given)	10.6	-4.6%	19.3%	-1.8%	8.4%
C=CCOc1ccc(Br)cc1CNCCCN1CCOCC1	-62.3*	4.8%	-1.0%	u	2.0%
C/C(=N\NC(=O)c1cccc2ccccc12)c1cccs1	-0.7	11.1%	u	7.7%	u
CN[C@H]1C[C@H]2c3cc(-c4ccccc4)ccc3CCN2C(=O)[C@H]1[C@H](C)O	-0.4	u	u	u	-4.5%
CS(=O)(=O)N(CC(=O)NCc1ccncc1)C1CCCCC1	0.0	2.1%	7.5%	0.4%	14.7%
CCCc1cc(-c2n[nH]c(=S)n2CC(C)C)cs1	4.8	u	-13.8%	20.6µM*	-8.8%
NC(c1csc(Nc2ccc(C(=O)c3ccccc3)cc2)n1)c1ccccc1Cl (stereo not given)	-6.7	20.6µM*	u	u	u
C/C(Cl)=C\Cn1c(O)c(N=NC(N)=S)c2cc(Br)ccc21	98.4	1.3µM*	u	1.64µM*	u
CC(C)Cn1c(N)c(C(=O)COC(=O)c2ccncc2)c(=O)n(C)c1=O	7.5	-20.9%	0.0%	u	-1.1%
O=c1onc2cnc3ccccc3n12	x	u	x	13.3µM*	x
CCOC(=O)[C@]12CCC=C1N(CCC1=CCCCC1)C(=O)[C@H](CC(=O)N1CCCCC1)C2	22.4	18.4µM*	11.7%	13µM*	16.9%
CC(C)(C)C1CCC(=NNC(=O)c2ccco2)CC1 (stereo not given)	-6.7	-16.2%	3.4%	5.7%	11.6%
Cc1ccccc1-c1nnn(CC(=O)N(C)CC(=O)Nc2ccccc2C(F)(F)F)n1	3.1	-1.9%	1.3%	-27.8%	5.2%
Cc1ccccc1OCC(O)CN(CCO)Cc1ccccc1 (stereo not given)	-7.1	-4.4%	26.5%	-9.0%	u
COc1ccc(-c2nnc(SCC(=O)Nc3ccc(C(C)=O)cc3)nc2-c2ccc(OC)cc2)cc1	x	11.6µM*	x	10.3µM*	x
COc1cccc(CC2(CO)CCCN(Cc3cn(C)c4ccccc34)C2)c1 (stereo not given)	-12.0	20.6µM*	-7.9%	23.1µM*	-6.6%
CCc1ccc(S(=O)(=O)N2CCN(C(=O)c3cccnc3)CC2)cc1	10.9	-1.1%	3.9%	11.5%	-1.2%
CCCCOc1ccc(C(=O)N/N=C/c2cn[nH]c2-c2ccc(OC)c(OC)c2)cc1	-56.0*	u	u	u	-17.5%
O=C(CSc1n[nH]c(-c2ccco2)n1)Nc1ccccc1Cl	u	-1.4%	-0.8%	-10.6%	-8.8%
